Bioassay records as filed in PubChem.
TWEAK Fn14 block: blocks TWEAK-Fn14 interaction in a reporter cell assay. TWEAK-stimulated Fn14 reporter cells, luciferase luminescence, 8 h. inhibition, % at 10 µM. actives 2% (n = 360,000). AID 1159606; in the data active = inhibition above about 50%
TROY signal inh: TROY signaling inhibition; actives 0.98% (n = 360,000); inhibition, % at 10 µM; Q293 LMP1-TROYcd NF-kB luciferase reporter, 4 h; AID 1347056;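 active = compounds whose plate-normalised and pattern-corrected inhibition of the luciferase reporter signal at the single screening dose is 50% or more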
CF NFkB block: inhibitors of cystic fibrosis induced NF-kB; KKLEB NF-kB-GFP reporter, PAF-induced, GFP fluorescence overnight; inhibition, % at 5 µM; actives 0.86% (n = 360,000);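 active = at least 50% inhibition at 5 µM, scaled per plate between neutral and stimulator controls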;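 also: PAF is a Pseudomonas aeruginosa culture filtrate used as stimulus; plate controls were PAF-stimulated DMSO wells for no effect and unstimulated DMSO wells for full effect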
KKLEB tox: counter-screen for CF NF-kB inhibitors: cytotoxicity. KKLEB CF airway cells viability, ATPlite luminescence, overnight; hits give low values; cells stimulated with P. aeruginosa culture filtrate. activity change (cytotoxicity), % at 5 µM. actives 0.36% (n = 360,000);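 active = corrected activity change at or below -50% at 5 µM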
LGR2 antag: Drosophila LGR2 receptor signaling inhibition; actives 0.35% (n = 380,000); AID 720647; HEK293 LGR2, CRE-luciferase, bursicon-stimulated, 4 h; inhibition, % at 9.99 µM;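 active = drop in luminescence signal, shown as inhibition above about 50% in the replicate tests, limit read from the data, passing the limit was not always enough; inconclusive = probably only some replicates passing the limit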;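 also: agonist challenge used bursicon conditioned medium at about half maximal strength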
EWS-Fli inh: EWS/Fli transcriptional activity inhibition | A673 NR0B1-luciferase reporter, viability-normalised | inhibition, % at 12.6 µM | actives 0.67% (n = 350,000);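 active = mean inhibition of at least 50% after viability correction, with every replicate also passing that limit; inconclusive = mean reaches 50% but only one of two replicates passes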;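 also: firefly luciferase signal divided by Alamar Blue viability fluorescence both relative to DMSO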
* marks the source's active call; other numbers are inactive results. This is a sample that favours compounds with a hit; in the whole collection about 2.6% have one here.

`CO[C@H]1CN(C)C(=O)c2cc(NC(=O)C3CC3)ccc2OC[C@H](C)N(C(=O)c2cccnc2)C[C@H]1C` gave LGR2 antag 3 and EWS-Fli inh -9.
Screening COc1cccc(/C=N/Nc2ccc(C(=O)O)cc2)c1O returned TWEAK Fn14 block 103*, TROY signal inh 84*, CF NFkB block 0, KKLEB tox 7 and EWS-Fli inh -11.
`CO[C@H]1CN(C)C(=O)c2cc(NC(=O)C3CCCC3)ccc2OC[C@H](C)N(CCC(F)(F)F)C[C@@H]1C` gave LGR2 antag -11 and EWS-Fli inh 4.
Oc1c(C=Nc2ccccc2Cl)[nH]c2ccccc12 was read as TWEAK Fn14 block 26, TROY signal inh 52*, CF NFkB block -6, KKLEB tox 8, LGR2 antag -52 and EWS-Fli inh -30.
COc1ccc2nc(C)cc(SCC(=O)NNC(=O)COc3ccccc3)c2c1 was read as TWEAK Fn14 block 19, TROY signal inh 9, CF NFkB block 6 and KKLEB tox -9.
`COCC#Cc1cnc2c(c1)C(=O)N([C@@H](C)CO)C[C@H](C)[C@@H](CN(C)S(=O)(=O)c1cn(C)cn1)O2` gave LGR2 antag -3 and EWS-Fli inh 2.
Screening C[C@H](CO)N1C[C@H](C)[C@@H](CN(C)C(=O)Nc2ccccc2F)Oc2cc(-c3ccc(C(=O)N(C)C)cc3)ccc2S1(=O)=O returned LGR2 antag 1 and EWS-Fli inh 2.
`C[C@@H]1CN([C@H](C)CO)C(=O)c2cc(NC(=O)c3ccccc3)ccc2O[C@@H](C)CCCCO[C@H]1CN(C)S(=O)(=O)c1cn(C)cn1` gave LGR2 antag 16 and EWS-Fli inh -7.
Cn1nnnc1Sc1ncnc2scc(-c3cccc(C(F)(F)F)c3)c12 was read as TWEAK Fn14 block 90*, TROY signal inh 58*, CF NFkB block 71*, KKLEB tox -52*, LGR2 antag 88* and EWS-Fli inh 12.
Screening CCOC(=O)/C(C#N)=N/Nc1ccc(S(=O)(=O)N2CCc3ccccc32)cc1 returned TWEAK Fn14 block 36, TROY signal inh 52*, CF NFkB block 27, KKLEB tox -7 and LGR2 antag 19.
Screening CCc1nc(N2[C@H](C#N)[C@@H](c3ccccc3-c3ccccc3C)[C@H]2CO)sc1C returned LGR2 antag 13 and EWS-Fli inh -6.
`CC(C)CC#Cc1cnc2c(c1)C(=O)N([C@H](C)CO)C[C@H](C)[C@@H](CN(C)Cc1ccc3c(c1)OCO3)O2` gave LGR2 antag 3 and EWS-Fli inh 7.
COc1ccccc1CNC(=O)C[C@@H]1C=C[C@H](NC(=O)CC2CC2)[C@@H](CO)O1 was read as LGR2 antag 27 and EWS-Fli inh 9.
NC(=S)N=Nc1c(O)[nH]c2ccccc12 was read as TWEAK Fn14 block 2, TROY signal inh -23, CF NFkB block 2, KKLEB tox 4 and LGR2 antag -15.
CCC(=O)N(C)C[C@@H]1Oc2cc(C#CCC(C)C)ccc2S(=O)(=O)N([C@@H](C)CO)C[C@@H]1C was read as LGR2 antag -23 and EWS-Fli inh 9.
For C[C@H]1CN([C@@H](C)CO)C(=O)c2cc(NC(=O)Cc3cn(C)c4ccccc34)ccc2O[C@H]1CN(C)C(=O)Nc1ccc(F)cc1 the results were LGR2 antag -1 and EWS-Fli inh -10.
`COc1ccc(CNC(=O)C[C@@H]2CC[C@@H]3[C@@H](COc4ccc(NC(C)=O)cc4C(=O)N3C)O2)cc1` gave LGR2 antag 2 and EWS-Fli inh -6.
`COc1ccc(OC)c(NC(=O)C2(C)CCN2Cc2cccc(OC)c2F)c1` (stereo not given) gave TWEAK Fn14 block 40, TROY signal inh 32, CF NFkB block 47, KKLEB tox -25, LGR2 antag 5 and EWS-Fli inh 6.
For CC(=O)Nc1cc(Cl)c(N=Cc2ccc(O)cc2O)cc1Cl the results were TWEAK Fn14 block 77*, TROY signal inh 7, CF NFkB block 17, KKLEB tox 6 and EWS-Fli inh 0.
For Oc1[nH]c2ccccc2c1N=NC(=S)N1CCOCC1 the results were TWEAK Fn14 block 104*, TROY signal inh 1, CF NFkB block 17 and KKLEB tox 26.
`C[C@@H]1CN([C@H](C)CO)C(=O)c2cc(NC(=O)Nc3ccc(C(F)(F)F)cc3)ccc2O[C@@H](C)CCCCO[C@@H]1CN(C)CC1CCCCC1` gave LGR2 antag 1 and EWS-Fli inh 78*.
For Cc1nc2c(-c3ccccc3)cnn2c(N)c1-c1ccccc1 the results were TWEAK Fn14 block 98*, TROY signal inh 77*, CF NFkB block -15, KKLEB tox -65*, LGR2 antag 57* and EWS-Fli inh 41.
O=C(c1ccc(Cl)cc1)C1CCN(Cc2ccccc2)CC1 was read as TWEAK Fn14 block 4, TROY signal inh 2, CF NFkB block 9, KKLEB tox -9, LGR2 antag -10 and EWS-Fli inh 2.
`O=[N+]([O-])c1ccc(/C=N/n2cnc3ccccc32)s1` gave TWEAK Fn14 block 54*, TROY signal inh -16, CF NFkB block 18, KKLEB tox -10 and LGR2 antag -5.
For CCCn1c(C)cc(C(=O)COC(=O)c2ccc[nH]c2=O)c1C the results were TWEAK Fn14 block 80*, TROY signal inh 72*, CF NFkB block -5, KKLEB tox -10 and LGR2 antag 56*.
For O=C(Nc1ccccc1O)C(c1ccccc1)c1ccccc1 the results were TWEAK Fn14 block 64*, TROY signal inh 25, CF NFkB block 5, KKLEB tox 2, LGR2 antag 31 and EWS-Fli inh 30.
Screening COC(=O)c1ccc2c(=O)n(CCCCCC(=O)O)c(=O)[nH]c2c1 returned TWEAK Fn14 block 27, TROY signal inh 6, CF NFkB block 2, KKLEB tox 8, LGR2 antag 9 and EWS-Fli inh 10.
For COc1ccc(C2CC(=O)N(C)c3ccccc3S2)cc1 (stereo not given) the results were TWEAK Fn14 block 70*, TROY signal inh 57*, CF NFkB block -39, KKLEB tox -4 and EWS-Fli inh -40.
For O=[N+]([O-])c1ccccc1CCc1cnc(Cl)s1 the results were TWEAK Fn14 block 58*, TROY signal inh 52*, CF NFkB block 0, KKLEB tox 3, LGR2 antag -3 and EWS-Fli inh -13.
For CCOC(=O)C(=Cc1cc(=O)c(OC)co1)C(=O)OCC the results were TWEAK Fn14 block 98*, TROY signal inh 42, CF NFkB block 85*, KKLEB tox 28, LGR2 antag inconclusive and EWS-Fli inh 70*.
